Assay [1] is described as follows: qHTS assay to identify small molecule antagonists of the estrogen receptor alpha (ER-alpha) signaling pathway using the BG1 cell line in the presence of 0.1 nM 17-beta-estradiol - cell viability counter screen (AID 1259241). Also: nearly all actives have a fitted effect of over 40% in size. Also: potency is read from the fitted curve at half-maximal effect. The method in brief:
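VM7Luc4E2 cells (endogenous full-length ER-alpha, 4xERE-luciferase), cultured 5 days in charcoal-stripped serum, exposed to compounds with 0.1 nM 17beta-estradiol (final) for 22 hr at 37C. Viability read in same wells as live-cell protease fluorescence after 30 min.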
On the technique in general: In qHTS, concentration-response curves come from the screen itself.

Assay [2] can be described thus: qHTS assay to identify small molecule antagonists of the androgen receptor (AR) signaling pathway using the MDA cell line in the presence of 0.5 nM R1881 - cell viability counter screen (AID 1259242). Also: nearly all actives have a fitted effect of over 45% in size. Also: potency is read from the fitted curve at half-maximal effect. The method in brief: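 Viability of MDA-kb2 cells was multiplexed with the luciferase AR readout; after 16 hr with compounds and R1881 at 0.5 nM final, CellTiter-Fluor fluorescence was recorded.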

In assay [3] the target is Estrogen receptor (Homo sapiens) (UniProt P03372). The assay is described as follows: qHTS assay to identify small molecule antagonists of the estrogen receptor alpha (ER-alpha) signaling pathway using the BG1 cell line in the presence of 0.1 nM 17-beta-estradiol (AID 1259244). Also: nearly all actives have a fitted effect of over 50% in size. Also: potency is read from the fitted curve at half-maximal effect. The method in brief:
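Estradiol at 0.1 nM (final) stimulates the endogenous ER-alpha of VM7Luc4E2 cells carrying an ERE-driven luciferase; compounds are co-incubated 22 h at 37C and luciferase output quantified by luminescence.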

The nature of assay [4]: qHTS assay to identify small molecule HDAC inhibitors (AID 1259364).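 Also: wild-type HCT-116 cells with endogenous class I/II HDAC activity; top concentration of the series differs between compounds; nearly all actives have a fitted effect of over 45% in size.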 The method in brief:
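Read-out: luminescence of HDAC-Glo I/II reagent, 30 min RT, reflecting class I/II deacetylase activity in whole HCT-116 cells pre-exposed 2 h to DMSO-dissolved compounds.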

A short description of assay [5]: qHTS assay to identify small molecule agonists of the sonic hedgehog signaling (Shh) pathway - cell viability counter screen (AID 1259366). Also: nearly all actives have a fitted effect of over 50% in size. Also: potency is read from the fitted curve at half-maximal effect. Put shortly:
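NIH/3T3-derived Gli1-Luc reporter cells, 2,000 per well, received compound after 4 h and were treated about 23 h at 37C. Viability measured in the same wells by CellTiter-Fluor fluorescence after 1 h.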

Assay [6] in a line: qHTS assay to identify small molecule antagonists of the sonic hedgehog signaling (Shh) pathway - cell viability counter screen (AID 1259367). Also: nearly all actives have a fitted effect of over 55% in size. The method in brief: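 After a 4 hr settling period, 3T3 Gli1-Luc cells were treated with DMSO-dissolved chemicals and conditioned medium, kept 24 hr at 37C in 5% CO2, and assayed for viability by CellTiter-Fluor fluorescence following 1 hr reagent incubation.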

A short description of assay [7]: qHTS assay to identify small molecule agonists of the sonic hedgehog signaling (Shh) pathway (AID 1259368; calls by dose curve;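 also: NIH/3T3-derived 3T3Gli1-Luc cells carrying a stable Gli1-driven firefly luciferase reporter; series mostly up to about 92 µM; nearly all actives have a fitted effect of over 15% in size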). The method in brief: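 A Gli1 transcriptional response element controlled firefly luciferase in 3T3Gli1-Luc cells. Compounds and a positive control were added 4 hr after plating, and cells were incubated a further 24 hr at 37 C before luminescence detection.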

For assay [8], the target named is Estrogen receptor beta (Homo sapiens) (UniProt Q92731). Briefly: qHTS assay to identify small molecule antagonists of the estrogen receptor beta (ER-beta) signaling pathway (AID 1259378; active = well fitted inhibition curve with a large enough effect in the signal ratio in the repeat runs, not every such curve was filed as active; the % refers to the signal ratio; also: potency is read from the fitted curve at half-maximal effect). Put shortly: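 ER-beta-UAS-bla HEK293T (GripTite) cells in 2% charcoal-stripped FBS medium were preincubated 6 hr at 37C, dosed with compound, then stimulated with 1 nM E2 (final) for 16 hr; beta-lactamase reporter read by B/G FRET fluorescence after 2 hr substrate loading.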

The nature of assay [9]: qHTS assay to identify small molecule agonists of the androgen receptor (AR) signaling pathway in the presence of an antagonist - cell viability counter screen (AID 1259379). Also: nearly all actives have a fitted effect of over 25% in size. Also: potency is read from the fitted curve at half-maximal effect. Put shortly:
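Seed MDA-kb2 at 3,000 cells/well; incubate 5 hr, 37C, 0% CO2. Add nilutamide to 3.0uM final, then pin compounds at 15 concentrations. Incubate 16 hr. Add CellTiter-Fluor at 15 hr, read fluorescence after 1 hr.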

Assay [10] can be described thus: qHTS assay to identify small molecule agonists of the estrogen receptor beta (ER-beta) signaling pathway - cell viability counter screen (AID 1259380). Also: nearly all actives have a fitted effect of over 30% in size. Also: potency is read from the fitted curve at half-maximal effect. Put shortly: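 CellTiter-Glo read, 30 min RT, same wells as bla assay; cells ER-beta-UAS-bla HEK293T; 16 hr compound, 37C; medium 2% charcoal-stripped FBS.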
Assay [11] can be described thus: qHTS assay to identify small molecule antagonists of the estrogen receptor beta (ER-beta) signaling pathway - cell viability counter screen (AID 1259382). Also: series mostly up to about 92 µM; nearly all actives have a fitted effect of over 55% in size. The method in brief:
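In this multiplexed counter screen, cells were seeded at 2,000 per well in medium with 2% charcoal-stripped FBS and incubated 6 hr before compound and 1nM final E2 were added. Sixteen hours later, ATP-based luminescence reported viability.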

Assay [12] concerns the target Estrogen receptor (Homo sapiens) (UniProt P03372). The assay is described as follows: qHTS assay to identify small molecule agonists of the estrogen receptor alpha (ER-alpha) signaling pathway in the presence of an antagonist (AID 1259383; calls by dose curve; also: top concentration of the series differs between compounds; nearly all actives have a fitted effect of over 15% in size). Put shortly: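 Stably transfected VM7Luc4E2 reporter cells, kept 5 days in charcoal-stripped serum, received ICI-182,780 at 10.0nM final before compound addition. Following 22hr incubation at 37C and 5% CO2, luciferase signal was read by luminescence.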

Assay [13] in a line: qHTS assay to identify small molecule agonists or antagonists of the thyroid stimulating hormone receptor (TSHR) signaling pathway - wild type cell line counter screen (AID 1259384; calls by dose curve). Put shortly: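 Wild-type HEK293 cells were plated 18 h at 37 C/5% CO2, pin-dosed with compound plus Ro20-1724 medium, held 30 min at room temperature, then given cAMP-d2 and anti-cAMP-cryptate; fluorescence was read after 1 h. Fifteen concentrations, triplicate.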

Assay [14] in a line: qHTS assay to identify small molecule phospholipidosis (PLD) inducers (AID 1259344; active = well fitted curve in the direction sought with a large enough effect; an effect the other way counts as inactive or inconclusive; also: potency is read from the fitted curve at half-maximal effect). The method in brief:
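HepG2 cells grown on collagen I take up LipidTOX Red while exposed to compound for 24 h; after fixation they are imaged at 20x and pit metrics are extracted.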

Assay [15] is described as follows: qHTS assay to identify small molecule HDAC inhibitors - cell viability counter screen (AID 1259365). Also: series mostly up to about 92 µM; nearly all actives have a fitted effect of over 50% in size. Put shortly: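 Wild-type HCT-116 cells, 1,500/well, cultured overnight, then compound-treated 2 h at 37 C. Viability measured as ATP luminescence with CellTiter-Glo after 30 min at room temperature.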
Assay [16] can be described thus: qHTS assay to identify small molecule antagonists of the sonic hedgehog signaling (Shh) pathway (AID 1259369; calls by dose curve; also: nearly all actives have a fitted effect of over 45% in size; also: potency is read from the fitted curve at half-maximal effect). Put shortly:
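For antagonist detection, the reporter line received test compounds together with conditioned medium, incubated 24hr at 37 C, 5% CO2, then luminescence was recorded following 30min room-temperature luciferase reagent incubation.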

The target of assay [17] is Estrogen receptor beta (Homo sapiens) (UniProt Q92731). The assay is described as follows: qHTS assay to identify small molecule agonists of the estrogen receptor beta (ER-beta) signaling pathway (AID 1259377; active = well fitted activation curve with a large enough effect in the signal ratio in the repeat runs, not every such curve was filed as active; the % refers to the signal ratio). The method in brief:
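ER-beta-UAS-bla HEK293T cells in medium with 2% charcoal-stripped FBS were exposed to compounds for 16 h at 37C. Beta-lactamase reporter activity was read as fluorescence after 2 h with LiveBLAzer B/G FRET substrate at room temperature.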

In assay [18] the target is Thyrotropin receptor (Homo sapiens) (UniProt P16473). The assay is described as follows: qHTS assay to identify small molecule antagonists of the thyroid stimulating hormone receptor (TSHR) signaling pathway (AID 1259385; calls by dose curve; also: nearly all actives have a fitted effect of over 20% in size; also: potency is read from the fitted curve at half-maximal effect). Put shortly: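 TSHR-HEK293 cells were plated and held 18 h at 37C/5% CO2, then given compound plus Ro20-1724 and stimulated with TSH at 1.5 ng/mL final. After 30 min at room temperature, cAMP was detected with cAMP-d2/anti-cAMP-cryptate (1 h) by fluorescence.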

Several values for one entry are separate records, joined by “and”; a condition that tells them apart may be missing. Equal entries are not always repeated. Results filed as inconclusive are left out. Some compounds were tested as several samples or in several runs, with calls that do not always agree. Activity calls are given as the source filed them. Unless noted, calls follow the shape of the dose curve; as a rule, active = well fitted curve in the direction sought with a large enough effect in the repeat runs; inconclusive = weak or mixed curves; inactive = no such curve, though single readings can be large; an effect the other way counts as inactive or inconclusive.

Data on seven compounds can be found in PubChem BioAssay (Tox21).

Chain of Estrogen receptor (Homo sapiens) (P03372 whole entry, looked up): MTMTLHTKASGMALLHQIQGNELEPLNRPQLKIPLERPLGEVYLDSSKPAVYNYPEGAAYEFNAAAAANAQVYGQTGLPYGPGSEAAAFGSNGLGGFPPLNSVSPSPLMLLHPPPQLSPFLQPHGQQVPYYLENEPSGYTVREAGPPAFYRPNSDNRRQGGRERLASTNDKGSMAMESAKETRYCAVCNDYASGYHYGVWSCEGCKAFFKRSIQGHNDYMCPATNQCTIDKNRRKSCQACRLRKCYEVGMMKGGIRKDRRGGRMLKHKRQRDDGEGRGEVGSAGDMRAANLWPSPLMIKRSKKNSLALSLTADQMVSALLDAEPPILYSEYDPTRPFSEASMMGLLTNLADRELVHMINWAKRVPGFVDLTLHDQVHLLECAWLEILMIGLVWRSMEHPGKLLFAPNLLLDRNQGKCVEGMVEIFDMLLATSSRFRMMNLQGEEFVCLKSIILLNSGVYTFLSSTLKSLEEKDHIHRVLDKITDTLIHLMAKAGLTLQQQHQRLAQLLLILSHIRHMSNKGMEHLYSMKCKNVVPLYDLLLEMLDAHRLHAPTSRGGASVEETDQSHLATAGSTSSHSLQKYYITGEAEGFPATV
Chain of Estrogen receptor beta (Homo sapiens) (Q92731 whole entry, looked up): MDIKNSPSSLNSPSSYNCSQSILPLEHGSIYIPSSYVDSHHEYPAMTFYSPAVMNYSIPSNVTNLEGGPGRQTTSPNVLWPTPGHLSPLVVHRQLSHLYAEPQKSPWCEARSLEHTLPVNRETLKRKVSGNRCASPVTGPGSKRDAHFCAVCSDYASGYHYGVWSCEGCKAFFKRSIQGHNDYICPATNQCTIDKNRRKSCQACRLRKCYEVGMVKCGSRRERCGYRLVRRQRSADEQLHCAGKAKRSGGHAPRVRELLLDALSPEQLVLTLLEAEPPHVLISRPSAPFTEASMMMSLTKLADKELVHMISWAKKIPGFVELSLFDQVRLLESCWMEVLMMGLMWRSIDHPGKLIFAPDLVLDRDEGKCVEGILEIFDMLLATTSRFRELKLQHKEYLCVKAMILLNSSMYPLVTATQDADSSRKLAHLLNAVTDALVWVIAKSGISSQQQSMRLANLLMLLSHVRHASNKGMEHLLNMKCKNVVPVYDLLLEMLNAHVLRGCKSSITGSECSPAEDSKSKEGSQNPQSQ
Chain of Thyrotropin receptor (Homo sapiens) (P16473 whole entry, looked up): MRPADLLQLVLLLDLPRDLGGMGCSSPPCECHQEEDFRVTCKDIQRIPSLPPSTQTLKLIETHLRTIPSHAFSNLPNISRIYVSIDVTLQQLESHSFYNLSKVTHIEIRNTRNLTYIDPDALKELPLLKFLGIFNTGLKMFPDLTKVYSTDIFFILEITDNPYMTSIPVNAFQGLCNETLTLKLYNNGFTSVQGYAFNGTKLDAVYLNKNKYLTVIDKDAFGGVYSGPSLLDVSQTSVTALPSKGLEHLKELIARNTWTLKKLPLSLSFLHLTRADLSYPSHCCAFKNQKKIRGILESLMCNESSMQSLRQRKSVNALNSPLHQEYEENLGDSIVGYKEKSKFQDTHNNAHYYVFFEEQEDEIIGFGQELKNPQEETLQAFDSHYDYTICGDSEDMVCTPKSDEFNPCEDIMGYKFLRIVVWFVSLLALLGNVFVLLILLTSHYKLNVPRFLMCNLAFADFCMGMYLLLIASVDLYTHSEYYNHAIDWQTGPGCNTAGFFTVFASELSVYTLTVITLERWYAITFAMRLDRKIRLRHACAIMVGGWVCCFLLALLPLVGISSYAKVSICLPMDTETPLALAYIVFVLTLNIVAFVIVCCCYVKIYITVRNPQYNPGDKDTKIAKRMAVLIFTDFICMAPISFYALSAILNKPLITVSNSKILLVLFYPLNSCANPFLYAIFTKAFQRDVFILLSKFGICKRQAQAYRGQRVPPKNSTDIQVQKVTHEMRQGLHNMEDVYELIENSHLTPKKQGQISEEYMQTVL

For the compound `Cn1[nH]nnc1=S`, the Potency result in assay [1], in [2], in [3], in assay [4], in [5] and in [6] was “inactive” each time. Moreover, the Potency result in [7], in assay [8], in assay [9], in assay [10], in assay [11] and in [12] was “inactive” each time. Moreover, the compound was called inactive in assay [13].

Regarding `FC(F)(F)c1cccc(C2=CCN(CCc3ccc4ccccc4c3)CC2)c1`, the Potency entry in assay [1], in assay [2], in assay [14], in assay [4], in assay [15] and in [5] was “inactive” each time. Further, the Potency result in [6], in [7], in assay [16], in assay [8], in assay [9] and in [11] was “inactive” in each case.

Turning to `CC1(c2ccc(Oc3ccccc3)cc2)OC(=O)N(Nc2ccccc2)C1=O` (stereo not given), the Potency was 21.8 µM (active) in [1]; 24.5 µM (active) in [2]; 8.69 µM (active) in assay [3]; 6.15 µM (active) in assay [16]; 10.9 µM (active) in [8]; 24.5 µM (active) in assay [9]. Besides, the Potency entry in [4], in [15], in assay [7], in assay [17], in [11] and in assay [12] was “inactive” each time. In addition, the compound was called inactive in [13].

With `Clc1ccc(C(c2ccc(Cl)cc2)C(Cl)(Cl)Cl)cc1`, the Potency result in assay [1], in assay [2], in assay [14], in assay [4], in assay [6] and in assay [7] was “inactive” each time. Also, the Potency result in [17], in assay [9] and in [11] was “inactive” each time. The Potency is 48.9 µM (active) and inactive in assay [5]; 13.7 µM (active) and 7.5 µM (active) in assay [8]; 61.6 µM (active) and 54.5 µM (active) in assay [10]; 30.9 µM (active) and 54.5 µM (active) in assay [18]. Besides, the call in [13] was inactive.

Turning to `c1ccc2c(c1)[nH]c1cnccc12`, the Potency entry in assay [1], in assay [2], in [3], in assay [4], in assay [5] and in assay [6] was “inactive” each time. Also, the Potency entry in [7], in assay [17], in [8], in assay [9], in [11] and in assay [12] was “inactive” throughout. Moreover, the Potency entry in assay [18] is “inactive”. The compound was classed as inactive in assay [13].

For `ClCc1ccccc1CCl`, the Potency entry in [1], in assay [2], in assay [3], in assay [4], in [5] and in assay [6] was “inactive” in each case. The Potency result in assay [7], in assay [16], in [17], in assay [8], in assay [10] and in [11] was “inactive” in each case. Also, the Potency entry in [12] and in assay [18] was “inactive” each time. Further, the Potency in assay [9] was 61.1 µM (active). Also, the compound was classed as inactive in [13].

Consider `Cn1cc(C2=C(c3cn(C4CCN(Cc5ccccn5)CC4)c4ccccc34)C(=O)NC2=O)c2ccccc21`, for which the Potency result in assay [1], in assay [2], in assay [4], in assay [15], in assay [5] and in assay [6] was “inactive” throughout. In addition, the Potency entry in assay [7], in [10], in [11] and in [18] was “inactive” in each case. Moreover, the Potency in [14] was 1.78 µM (active); in assay [9], 11.9 µM (active). In addition, the result in assay [13] was inactive.
